In PubChem BioAssay (EPA / NIEHS) one finds outcome and AC50 data, which are given here for three compounds.

Experiment [1] concerns the target Paired box protein Pax-6 (Homo sapiens) (UniProt P26367). Briefly: ATG_Pax6_CIS: Attagene CIS-FACTORIAL HepG2 Assay for human Paired Box 6 (PAX6) (AID 2282956). The note with it: HepG2 CIS-FACTORIAL PAX6 reporter transcription, RNA readout; actives raise or lower the signal. Put shortly: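 Readout: reporter transcript fluorescence after RT-PCR and capillary electrophoresis. Cells: HepG2, transiently transfected with cis-regulated MRTUs. Exposure 24 h. Gain or loss of signal fitted bidirectionally relative to DMSO.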

Experiment [2] can be described thus: ATG_PXRE_CIS: Attagene CIS-FACTORIAL HepG2 Assay for human Pregnane X Receptor Element (PXRE) (AID 2282957). The note with it: HepG2 Attagene CIS-FACTORIAL PXRE reporter, mRNA; actives raise or lower the signal. Put shortly: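 After a 24 h chemical incubation, total RNA from transfected HepG2 cells was reverse-transcribed and reporter cDNA amplified, FAM-labeled, HpaI-digested and sized by capillary electrophoresis. DMSO served as baseline for bidirectional curve fitting.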

A short description of experiment [3]: ATG_PPRE_CIS: Attagene CIS-FACTORIAL HepG2 Assay for human Peroxisome Proliferator-activated Response Element (PPRE) (AID 2282958). The note with it: HepG2 PPRE cis-element reporter, Attagene transcription factor profiling; actives raise or lower the signal. Put shortly: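 Read-out: fluorescent reporter mRNA fragments resolved by capillary electrophoresis after RT-PCR. HepG2 cells carried transiently transfected PPRE-driven cis reporter constructs and were dosed for 24 h; gain or loss of signal fitted relative to DMSO.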

Experiment [4] is described as follows: ATG_RORE_CIS: Attagene CIS-FACTORIAL HepG2 Assay for human RAR-related Orphan Receptor Element (RORE) (AID 2282959). The note with it: HepG2 Attagene cis-factorial RORE reporter, mRNA; actives raise or lower the signal. Put shortly:
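Readout: fluorescent reporter mRNA by RT-PCR plus capillary electrophoresis, 24 h after dosing transfected HepG2 cells. Endogenous transcription factor activity on a cis promoter element is measured. Gain or loss of signal fitted against DMSO.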

A short description of experiment [5]: ATG_Sox_CIS: Attagene CIS-FACTORIAL HepG2 Assay for human SRY-box transcription factor (SOX) (AID 2282960). The settings on record: HepG2 Attagene cis-factorial SOX reporter, mRNA; actives raise or lower the signal. Put shortly: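 Read-out: fluorescent RT-PCR products of SOX1-linked reporter transcripts resolved by capillary electrophoresis, fitted bidirectionally against DMSO. Transiently transfected HepG2 cells, 24 h after chemical exposure, endogenous transcription factor activity.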

Experiment [6] has as its target Transcription factor Sp1 (Homo sapiens) (UniProt P08047). Briefly: ATG_Sp1_CIS: Attagene CIS-FACTORIAL HepG2 Assay for human Specificity Protein 1 (Sp1) (AID 2282961). The settings on record: HepG2 Sp1 cis-reporter transcription, actives raise or lower the signal. Put shortly: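 Read-out: fluorescence of 6-FAM-labeled, HpaI-digested RT-PCR products separated by capillary electrophoresis. HepG2 cells carried transfected cis-element reporter units and were exposed to chemicals for 24 h; gain or loss of signal fitted relative to DMSO.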

Experiment [7] in a line: ATG_SREBP_CIS: Attagene CIS-FACTORIAL HepG2 Assay for human Sterol Regulatory Element Binding (SREBP) (AID 2282962). The settings on record: HepG2 Attagene cis-factorial SREBP reporter, mRNA; actives raise or lower the signal. Put shortly: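 Readout: fluorescent reporter-transcript peaks resolved by capillary electrophoresis after RT-PCR. Cells were human HepG2 carrying transfected cis-promoter reporter constructs, dosed for 24 h. Gain or loss of signal was fitted against DMSO controls.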

Experiment [8] has as its target Signal transducer and activator of transcription 3 (Homo sapiens) (UniProt P40763). The experiment in a line: ATG_STAT3_CIS: Attagene CIS-FACTORIAL HepG2 Assay for human Signal Transducer and Activator of Transcription 3 (STAT3) (AID 2282963). The note with it: HepG2, Attagene cis-factorial STAT3 reporter transcription; actives raise or lower the signal. Put shortly:
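Cis-factorial format: endogenous transcription factors in HepG2 drive transfected reporter units. After 24 h treatment, reporter RNA was reverse-transcribed, amplified, FAM-labelled and HpaI-digested before CE analysis; activity scored in both directions against DMSO.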

Experiment [9] in a line: ATG_TA_CIS: Attagene CIS-FACTORIAL HepG2 Assay for human TA Basal Promoter (AID 2282964). The note with it: HepG2 Attagene CIS-factorial TA basal promoter reporter; actives raise or lower the signal. Put shortly: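 Steps: transfect HepG2 with MRTUs; dose 24 h; isolate RNA, DNase-treat, reverse-transcribe; PCR and FAM-label reporter cDNA; digest with HpaI 2h at 37 C; run capillary electrophoresis. Activity fitted both directions against DMSO.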

A short description of experiment [10]: ATG_TCF_b_cat_CIS: Attagene CIS-FACTORIAL HepG2 Assay for human T-Cell-Factor with beta-catenin (TCF/b-cat) (AID 2282965). The settings on record: HepG2 TCF/beta-catenin cis-reporter transcription, actives raise or lower the signal. Put shortly:
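Measured: reporter mRNA in HepG2 transiently transfected with cis-promoter reporter units, 24 h after chemical addition. Fitting was bidirectional, DMSO as negative control.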

Experiment [11] is described as follows: ATG_TAL_CIS: Attagene CIS-FACTORIAL HepG2 Assay for human TAL Basal Promoter (AID 2282966).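 Note: background control endpoint measuring basal TAL promoter reporter mRNA not a specific factor.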 The settings on record: HepG2 Attagene cis-factorial TAL promoter reporter; actives raise or lower the signal. Put shortly:
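Basal-promoter background-control endpoint from a multiplexed HepG2 reporter panel. Cells were exposed 24 h, then reporter mRNA was read by RT-PCR/CE fluorescence and fitted in both directions relative to DMSO.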

Experiment [12] in a line: ATG_TGFb_CIS: Attagene CIS-FACTORIAL HepG2 Assay for human Transforming Growth Factor (TGF) (AID 2282967). The note with it: HepG2 Attagene CIS TGFb reporter, mRNA transcription; actives raise or lower the signal. Put shortly: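 Cells were dosed for 24 hours, after which total RNA was reverse-transcribed and reporter sequences amplified, labeled and sized by capillary electrophoresis. Activity was fitted in both directions against DMSO.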

Experiment [13] is described as follows: ATG_VDRE_CIS: Attagene CIS-FACTORIAL HepG2 Assay for human Vitamin D Receptor Element (VDRE) (AID 2282968). The settings on record: HepG2 VDRE cis-reporter transcription, actives raise or lower the signal. Put shortly: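 Measures endogenous factor activity through cis-element-driven reporter transcripts in transiently transfected HepG2. Cells are treated 24 h; reporter mRNA is quantified by RT-PCR and capillary electrophoresis; fitting is bidirectional.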

In experiment [14] the target is Estrogen receptor (Homo sapiens) (UniProt P03372). Briefly: ATG_ERa_TRANS: Attagene TRANS-FACTORIAL HepG2 Assay for human Estrogen Receptor alpha (ERa) (AID 2282970; active = hit-call score of the fitted dose curve at least 0.9, where 1 is the maximum). The settings on record: HepG2 Attagene TRANS ERa GAL4 reporter, mRNA. Put shortly: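 Gal4-fusion ERa transactivation, measured as reporter transcript level in transiently transfected HepG2 cells. Exposure 24 h; RT-PCR plus capillary electrophoresis with fluorescence detection.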

Experiment [15] addresses X-box-binding protein 1 (Homo sapiens) (UniProt P17861). Briefly: ATG_Xbp1_CIS: Attagene CIS-FACTORIAL HepG2 Assay for human X-box Binding Protein 1 (XBP1) (AID 2282972). The settings on record: HepG2 XBP1 cis-element reporter, Attagene multiplex; actives raise or lower the signal. Put shortly:
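Read-out: fluorescent reporter mRNA fragments resolved by capillary electrophoresis after RT-PCR. Human HepG2 liver cells carried transfected cis-promoter reporter units and were exposed to chemicals for 24 hours. Gain or loss of signal fitted relative to DMSO baseline.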

Results filed as inconclusive are left out. Activity calls are given as the source filed them. Rule for the calls, unless noted: active = hit-call score of the fitted dose curve at least 0.9, where 1 is the maximum; inactive = score below 0.9.

Sequence of X-box-binding protein 1 (Homo sapiens) (P17861 whole entry, looked up, the tested form may be a part): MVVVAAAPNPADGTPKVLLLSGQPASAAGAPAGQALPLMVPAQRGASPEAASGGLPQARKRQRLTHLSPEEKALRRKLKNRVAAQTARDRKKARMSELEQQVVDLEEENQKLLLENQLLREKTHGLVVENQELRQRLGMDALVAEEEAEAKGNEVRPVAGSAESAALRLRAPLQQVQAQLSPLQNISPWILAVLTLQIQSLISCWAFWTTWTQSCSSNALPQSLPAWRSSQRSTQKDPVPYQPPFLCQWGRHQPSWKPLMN
Sequence of Estrogen receptor (Homo sapiens) (P03372 whole entry, looked up, the tested form may be a part): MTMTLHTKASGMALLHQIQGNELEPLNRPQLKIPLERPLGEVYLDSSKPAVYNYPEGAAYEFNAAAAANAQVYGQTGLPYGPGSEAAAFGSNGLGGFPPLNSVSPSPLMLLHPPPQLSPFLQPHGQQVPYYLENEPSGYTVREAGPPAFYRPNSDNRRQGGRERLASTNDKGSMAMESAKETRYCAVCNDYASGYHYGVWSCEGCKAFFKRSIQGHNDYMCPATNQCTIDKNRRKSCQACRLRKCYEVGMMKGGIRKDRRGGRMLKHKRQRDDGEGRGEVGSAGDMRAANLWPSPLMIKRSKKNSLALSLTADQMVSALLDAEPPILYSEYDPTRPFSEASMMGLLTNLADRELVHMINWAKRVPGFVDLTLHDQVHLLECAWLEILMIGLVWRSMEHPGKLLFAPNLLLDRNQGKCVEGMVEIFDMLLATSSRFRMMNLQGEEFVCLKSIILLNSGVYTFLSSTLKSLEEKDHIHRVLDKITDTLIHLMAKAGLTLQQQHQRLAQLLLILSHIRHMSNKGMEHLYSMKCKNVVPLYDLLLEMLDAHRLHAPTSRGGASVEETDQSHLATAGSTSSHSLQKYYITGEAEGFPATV
Sequence of Paired box protein Pax-6 (Homo sapiens) (P26367 whole entry, looked up): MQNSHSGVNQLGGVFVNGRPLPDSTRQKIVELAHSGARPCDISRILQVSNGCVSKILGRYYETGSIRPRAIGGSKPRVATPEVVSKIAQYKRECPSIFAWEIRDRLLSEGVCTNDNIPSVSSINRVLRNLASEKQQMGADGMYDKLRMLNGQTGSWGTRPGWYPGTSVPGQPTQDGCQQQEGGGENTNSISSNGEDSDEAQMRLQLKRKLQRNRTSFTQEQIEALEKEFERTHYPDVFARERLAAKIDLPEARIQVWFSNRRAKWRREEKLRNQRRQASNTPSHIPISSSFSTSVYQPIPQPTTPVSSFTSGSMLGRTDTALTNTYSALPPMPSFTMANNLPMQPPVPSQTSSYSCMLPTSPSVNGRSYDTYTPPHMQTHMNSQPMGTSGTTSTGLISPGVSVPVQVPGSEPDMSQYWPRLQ
Sequence of Signal transducer and activator of transcription 3 (Homo sapiens) (P40763 whole entry, looked up): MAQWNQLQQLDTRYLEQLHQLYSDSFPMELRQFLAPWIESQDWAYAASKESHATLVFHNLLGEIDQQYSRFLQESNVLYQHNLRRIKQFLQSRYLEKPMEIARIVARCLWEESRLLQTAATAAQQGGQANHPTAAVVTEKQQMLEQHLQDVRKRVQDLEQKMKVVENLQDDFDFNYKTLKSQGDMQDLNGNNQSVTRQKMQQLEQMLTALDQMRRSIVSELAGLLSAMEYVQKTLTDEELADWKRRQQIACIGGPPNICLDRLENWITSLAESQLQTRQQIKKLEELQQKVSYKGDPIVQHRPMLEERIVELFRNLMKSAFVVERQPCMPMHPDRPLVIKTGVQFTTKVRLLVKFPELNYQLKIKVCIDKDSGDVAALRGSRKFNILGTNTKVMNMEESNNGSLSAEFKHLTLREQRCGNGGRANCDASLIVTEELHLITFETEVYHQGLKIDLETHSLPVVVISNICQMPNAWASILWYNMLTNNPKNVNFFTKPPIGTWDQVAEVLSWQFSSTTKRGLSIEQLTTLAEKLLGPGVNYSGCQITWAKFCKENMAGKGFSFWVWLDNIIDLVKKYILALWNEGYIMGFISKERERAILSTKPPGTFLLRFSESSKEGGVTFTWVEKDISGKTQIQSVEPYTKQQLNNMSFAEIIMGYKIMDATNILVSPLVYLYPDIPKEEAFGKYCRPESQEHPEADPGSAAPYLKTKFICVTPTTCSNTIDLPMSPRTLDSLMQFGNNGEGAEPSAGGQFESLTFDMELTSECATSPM
Sequence of Transcription factor Sp1 (Homo sapiens) (P08047 whole entry, looked up): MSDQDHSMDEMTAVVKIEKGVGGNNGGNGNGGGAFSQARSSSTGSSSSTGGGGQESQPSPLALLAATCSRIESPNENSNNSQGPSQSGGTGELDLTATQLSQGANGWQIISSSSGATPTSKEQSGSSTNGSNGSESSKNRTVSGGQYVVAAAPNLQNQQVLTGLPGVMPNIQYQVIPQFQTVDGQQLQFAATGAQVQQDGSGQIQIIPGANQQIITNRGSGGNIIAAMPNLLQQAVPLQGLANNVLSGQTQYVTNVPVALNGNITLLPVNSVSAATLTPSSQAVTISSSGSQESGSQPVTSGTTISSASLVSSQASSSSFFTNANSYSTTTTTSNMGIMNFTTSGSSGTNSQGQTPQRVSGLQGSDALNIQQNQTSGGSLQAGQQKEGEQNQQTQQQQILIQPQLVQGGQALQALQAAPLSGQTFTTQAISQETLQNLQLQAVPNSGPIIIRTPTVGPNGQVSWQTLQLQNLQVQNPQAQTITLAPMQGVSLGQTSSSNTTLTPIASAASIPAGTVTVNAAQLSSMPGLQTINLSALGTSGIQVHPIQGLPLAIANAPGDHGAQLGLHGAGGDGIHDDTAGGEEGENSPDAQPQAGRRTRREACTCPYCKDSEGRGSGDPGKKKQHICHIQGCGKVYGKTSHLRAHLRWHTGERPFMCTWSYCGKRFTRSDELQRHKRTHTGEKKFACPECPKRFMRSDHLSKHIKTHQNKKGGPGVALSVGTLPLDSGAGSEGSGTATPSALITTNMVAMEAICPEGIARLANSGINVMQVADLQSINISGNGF

Turning to `CC1=CC(=O)/C(=C(/C)O)C(=O)O1`, the result in [1], in experiment [2], in [3], in [4], in experiment [5] and in [6] was inactive. Also, the compound was classed as inactive in [7], in experiment [8], in [9], in experiment [10], in experiment [11] and in [12]. For the same compound, the compound was called inactive in experiment [13], in experiment [14] and in experiment [15].

On to `CCCC(=O)OCCC(C)C`, for which the compound was classed as inactive in experiment [1], in [2], in experiment [3], in [4], in [5] and in [6]. The compound was classed as inactive in [7], in [8], in [9], in experiment [10], in [11] and in experiment [12]. The outcome in experiment [13], in experiment [14] and in experiment [15] was inactive.

In the case of `NCc1cccc(C2CCN(C(=O)c3ccc(C#Cc4ccccc4F)o3)CC2)c1`, the AC50 in [1] was 16.4 µM (active); in experiment [3] it was 2.77 µM (active); in experiment [4], 6.79 µM (active); in experiment [7], 8 µM (active); in experiment [9], 16.1 µM (active); in experiment [10] it was 17 µM (active). For the same compound, the values for the AC50 in [13], in experiment [14] and in experiment [15] were 14.3 µM (active), 9.53 µM (active) and 14 µM (active), respectively. Besides, the outcome in experiment [2], in [5], in experiment [6], in experiment [8], in experiment [11] and in [12] was inactive.
